Screening results: PubChem, The Scripps Research Institute Molecular Screening Center
Rows were chosen to be rich in hits. Some 3.5% of all compounds tested hit in one or more screens of this group.
FBW7 act: FBW7 E3 ligase activators, primary screen, biochemical, AlphaScreen, human; F-box/WD repeat-containing protein 7 (Homo sapiens), Q969H0; AlphaScreen FBW7–phospho-cyclin E peptide binding, activator screen; normalized activity (activation), % at 26.1 µM; 0.13% of 650,000 active; in the data active means normalized activity above about 1.9%;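 further: purified mutant Fbw7 with reduced substrate affinity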
Target sequence (Q969H0 whole entry, looked up): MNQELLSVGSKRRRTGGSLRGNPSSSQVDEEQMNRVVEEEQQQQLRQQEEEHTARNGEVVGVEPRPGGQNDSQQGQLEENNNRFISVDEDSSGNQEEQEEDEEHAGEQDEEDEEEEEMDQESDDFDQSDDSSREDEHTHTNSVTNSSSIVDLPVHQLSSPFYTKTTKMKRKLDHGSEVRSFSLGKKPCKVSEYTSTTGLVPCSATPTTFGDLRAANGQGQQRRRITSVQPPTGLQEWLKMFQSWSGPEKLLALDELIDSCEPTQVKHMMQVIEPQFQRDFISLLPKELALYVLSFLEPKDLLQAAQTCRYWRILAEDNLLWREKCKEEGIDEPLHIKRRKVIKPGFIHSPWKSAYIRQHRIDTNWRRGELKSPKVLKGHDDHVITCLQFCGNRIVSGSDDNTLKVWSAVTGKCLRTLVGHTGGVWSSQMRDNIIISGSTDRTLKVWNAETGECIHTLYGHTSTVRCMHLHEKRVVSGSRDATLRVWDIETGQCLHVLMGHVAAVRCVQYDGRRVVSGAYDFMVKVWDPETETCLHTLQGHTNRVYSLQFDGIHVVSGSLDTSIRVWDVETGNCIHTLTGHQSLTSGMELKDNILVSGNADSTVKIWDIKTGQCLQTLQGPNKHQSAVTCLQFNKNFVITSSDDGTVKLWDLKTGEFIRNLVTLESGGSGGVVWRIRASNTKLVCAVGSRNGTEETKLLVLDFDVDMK
GPR151 activ: activators of human GPR151, primary screen, cell-based, PathHunter beta-arrestin, luminescence; 1% of 650,000 active; PathHunter beta-arrestin GPR151 cells; activation, % at 11.2 µM; AID 1508602, 2020; in the data active means activation above about 4.9%
TEAD-YAP inh: TEAD-YAP interaction inhibition, primary screen, TEAD-YAP interaction inhibitor project, luminescence, HEK-TIYL cells; TEAD-Gal4/YAP UAS-luciferase luminescence; inhibition, % at 9.12 µM; 1.4% of 640,000 active; AID 1259422, 2018; in the data active means inhibition above about 32%
MITF primary: MITF inhibitors, primary screen, biochemical, AlphaScreen, human; Microphthalmia-associated transcription factor (Homo sapiens), O75030; AlphaScreen MITF homodimerization, bead proximity signal; inhibition, % at 2.6 µM; AID 1259374, 2018; 0.91% of 650,000 active; in the data active means inhibition above about 50%
GPR151 conf act: GPR151 activators, triplicate retest, confirmation, cell-based, PathHunter beta-arrestin, luminescence; shares compounds with GPR151 activ; GPR151 PathHunter beta-arrestin cells, 90 min; % of EA-reagent control over plate median; activation, % at 11.2 µM; 6,700 tested, under 10 active; AID 1508609, 2020;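 active means mean percent activation across replicates above the confirmation screen cutoff of 4.91%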
GPR119 counter: GPR119 activators in beta-arrestin cells, counter-screen for GPR151 activator project, cell-based, PathHunter beta-arrestin, luminescence, triplicate | 0.3% of 6,700 active | AID 1508611, 2020 | shares compounds with GPR151 activ | activation, % at 11.2 µM | 90 min; 0 = compound-well median, 100 = enzyme-acceptor control;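 active means mean percent activation in the counterscreen above 29.09%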;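 further: counterscreen on off-target GPR119 to flag nonselective hits from the GPR151 activator screen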
A number is an active result; - = inactive; . = no result given; ! = a repeat was not active.

SMILES	FBW7 act	GPR151 activ	TEAD-YAP inh	MITF primary	GPR151 conf act	GPR119 counter
CCOC(=O)c1c(-c2ccc(Br)cc2)csc1NC(=O)c1ccncc1	-	-	-	-	.	.
OCCNc1nc2nc(Cl)nc(N3CCCCC3)c2n1Cc1ccccc1	-	-	-	-	.	.
CN(C)c1ccc(/C=N/NC(=O)c2ccn(C)n2)cc1	-	-	-	-	.	.
CC(C)c1nc(SCC(=O)Nc2cc(Cl)ccc2C#N)n[nH]1	-	-	-	-	.	.
Cc1ccc(S(=O)(=O)N2C(=O)CCC2C(=O)O/N=C(\N)c2cccnc2)cc1 (centres undefined)	-	5.2	-	-	-	-
COc1ccc(CNC(=O)c2sc3cnccc3c2-n2cccc2)cc1	-	5.2	54.9	-	-	-
Fc1cc(-c2nc(Nc3ccc(N4CCOCC4)cc3)ncc2F)cc(N2CCOCC2)c1	-	-	-	-	.	.
O=C(NC(=S)NCc1ccccc1)c1ccccc1F	-	7.0	-	-	-	-
Cc1cc2ccccc2n1CCNC(=O)c1ccc(Br)cc1	-	5.0	-	-	-	-
Cc1ccc(S(=O)(=O)N(CC(N)=O)Cc2cccc(C)c2)cc1	-	5.2	-	-	-	-
COc1cccc(/C(C)=N/NC(=O)c2cc(-c3cccnc3)nc3ccccc23)c1	-	-	-	-	.	.
CCCNC(=O)CSc1nnc2c3cc(OC)ccc3n(C)c2n1	-	-	-	-	.	.
CCOC(=O)C1=CN(Cc2ccc(Cl)cc2)C=C(C(=O)OCC)C1c1ccccc1OC(C)C	-	-	-	-	.	.
CC1CCCC(NC(=O)c2ccc(CNS(=O)(=O)c3ccc(F)cc3)cc2)C1C (centres undefined)	-	6.3	-	-	-	-
O=C(Cn1cc2c(n1)CCCCC2)N1CCc2ccccc21	-	5.4	-	-	-	-
COc1ccc(Cl)cc1C(=O)NC1C2CC3CC(C2)CC1C3 (centres undefined)	-	5.0	-	-	-	-
O=C(c1ccco1)N1CCc2ccc(NC(=O)C3(c4ccccc4)CCOCC3)cc21	-	8.4	-	-	-	-
Cc1nc(CCNC(=O)CC2C(=O)NCCN2Cc2ccccc2F)sc1C (centres undefined)	-	-	-	-	.	.
COc1cc(N2CCOCC2)ccc1Nc1ncc(Cl)c(Nc2ccccc2C(=O)NC2CC2)n1	-	-	-	-	.	.
COc1ccc2nc(NC(=O)c3ccc(S(=O)(=O)N4CCCCC4)cc3)sc2c1	-	-	-	-	.	.
O=C(O)c1ccc(N2C(=O)CC(N3CCNC3=S)C2=O)cc1 (centres undefined)	-	-	-	-	.	.
CC(C)C(=O)N(CC(=O)Nc1sc2c(c1C(N)=O)CCCC2)Cc1ccccc1	-	7.1	-	-	-	-
O=[N+]([O-])c1c(N2CCCCCC2)ncnc1N1CCCCCC1	-	-	-	-	.	.
CC(C)(C)OC1=C(OCBr)N(Cc2ccccc2)C=NC=N1	-	-	-	-	.	.
COc1ccc(Nc2nc(NCc3cccc(C(F)(F)F)c3)c3cc(OC)c(OC)cc3n2)cc1	-	-	-	-	.	.
SMILES	FBW7 act	GPR151 activ	TEAD-YAP inh	MITF primary	GPR151 conf act	GPR119 counter
CCC(Sc1nc2ccccc2c(=O)n1CCc1ccc(OC)c(OC)c1)C(=O)N1CCOCC1 (centres undefined)	-	-	-	-	.	.
Nc1nc(CSc2nnnn2Cc2ccccc2)nc(N2CCOCC2)n1	-	7.6	-	-	-	-
Cc1ccc(NC(=O)CSC2=NC(=O)C(Cc3ccccc3)C(=O)N2)cc1 (centres undefined)	-	11	-	-	-	-
COc1ccccc1NC(=O)c1cc2ccccc2oc1=Nc1ccc(Cl)cc1Cl	-	9.2	-	-	-	-
COc1cccc(CNC(=O)c2nc3ccc(-c4ncnc5[nH]ccc45)cc3c(=O)[nH]2)c1	-	-	-	-	.	.
O=[N+]([O-])c1ccccc1NCCNCCO	-	7.9	-	-	-	-
CN(C)c1ccc(/C=C/CN2CCCCCC2)cc1	-	4.9	-	-	-	-
CC(C)(O)c1ccccc1CC[C@@H](SCC1(CC(=O)O)CC1)c1cccc(/C=C/c2ccc3ccc(Cl)cc3n2)c1	-	6.7!	-	-	-	-
O=c1oc2c(Cl)cc(Cl)cc2cc1-c1csc(Nc2ccc(F)cc2)n1	-	-	-	-	.	.
O=C(Nc1ccc(S(=O)(=O)N2CCCCC2c2cccnc2)cc1)c1ccccc1 (centres undefined)	-	-	-	-	.	.
CC(C)(C)NC(=O)C(c1cccnc1)N(Cc1ccc(F)cc1)C(=O)c1csnn1 (centres undefined)	-	-	-	-	.	.
Cc1ccccc1CN1CCN(Cc2ccn[nH]2)CC1CCO (centres undefined)	-	6.0	-	-	-	-
Cc1ccc(N(CC(=O)Nc2ccccc2C(C)C)S(C)(=O)=O)cc1	-	6.5	-	-	-	-
Nc1ccc2nc(-c3ccc(N=Cc4cc([N+](=O)[O-])cc([N+](=O)[O-])c4O)cc3)[nH]c2c1	-	7.0	-	-	-	-
CC(=O)c1cccc(NC(=O)CCC(=O)Nc2cccc(C(C)=O)c2)c1	-	-	-	-	.	.
Cc1cc2c(cc1S(=O)(=O)Nc1ncccc1C)OCCN2C	-	6.3	-	-	-	-
OCCNCCCOc1cccc(Cl)c1Cl	-	5.5!	70	-	-	-
CCCS(=O)(=O)c1c(S(=O)(=O)CCC)c2ccc(C(C)=O)cn2c1C(=O)c1ccc(C)cc1	-	-	-	-	.	.
Cc1ccc(NC(=O)C2CCN(S(C)(=O)=O)CC2)cc1	-	10	-	-	-	-
Cc1ccc(OCC(=O)OCc2c(C)noc2C)cc1C	-	8.0	-	-	-	-
FC1(F)C(F)(F)C(F)(F)C2(F)C(F)(F)C(F)(F)C(F)(F)C(F)(F)C2(F)C1(F)F (centres undefined)	-	5.1	-	-	-	-
CCC1CN(Cc2nc3ccccc3[nH]2)Cc2cc(OC)ccc2O1 (centres undefined)	-	-	-	-	.	.
Cc1ccc(S(=O)(=O)n2ccn(C(=O)c3ccccc3Br)c2=O)cc1	-	4.9	-	-	-	-
CCO/C(C)=C/c1oc2ccc(-c3ccccc3)cc2[n+]1CCCS(=O)(=O)O	-	5.6	-	-	-	-
Cc1sc2nc(SCC(=O)N3CCCCC3C)nc(N)c2c1C (centres undefined)	-	11	-	-	-	-
